Reference: PubChem BioAssay AID624331 (National Center for Advancing Translational Sciences (NCATS), 2012)
Inconclusive results are not listed. Entries that show only a call come without a potency. Active and inactive are the calls of the source. Calls follow the shape of the dose curve; as a rule, active = well fitted activation curve with a large enough effect; inconclusive = small, poorly fitted or top-dose-only effect; inactive = no such curve, though single readings can be large or run the other way.

Assay: qHTS assay for re-activators of p53 using a Luc reporter: Hit Validation with no p53 Expressed
Conditions: p53-null cells, luciferase reporter counter-screen; series mostly up to 46.1 µM
In short: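 Counter-screen of primary hits in a cell line not transfected with p53, in Opti-MEM with 10% FBS; compounds at several concentrations (10 mM stock, 1:5; top 46.1 µM in well), 24 h at 37 deg C, 5% CO2. Luminescence read after 10 min with Amplite reagent.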
Potency is read from the fitted curve at half-maximal effect.

Structure (SMILES)	Potency
Cc1cnc(C(=O)OCC(=O)Nc2ccc(OCc3ccccc3)cc2)cn1	inactive
C=CCNc1ncnc2c1cnn2-c1ccc(Cl)cc1	inactive
Cc1ccc(C(=O)Nc2ccc(Cl)cn2)cc1	inactive
Cc1cccnc1NC(=O)/C=C/c1ccc2c(c1)OCO2	inactive
COc1cccc(Oc2ccc(N)cn2)c1	inactive
O=C(CC1NC2CCCCC2NC1=O)Nc1ccc2c(c1)OCO2 (centres undefined)	inactive
Cc1ccc(C)c(OCC(O)CN2C(C)CCCC2C)c1 (centres undefined)	inactive
CCCCNc1ncnc2c1cnn2-c1ccccc1	inactive
COc1cc(C(=O)N/N=C(\c2ccccc2)c2ccccn2)cc(OC)c1OC	inactive
O=C(N/N=C/c1cn(-c2ccccc2)nc1-c1cc2ccccc2o1)c1ccccc1Br	inactive
CN(C)CCCn1c(SCC(=O)Nc2nccs2)nnc1-c1ccncc1	inactive
Cc1ccc(C(=O)N2CC(=O)Nc3ccc(F)cc3C2c2ccc(F)cc2)cc1[N+](=O)[O-] (centres undefined)	inactive
COc1ccccc1-c1c(C)nn2c(C)c(C(C)=O)cnc12	inactive
C=CCn1c(SC(F)F)nc2scc(-c3ccco3)c2c1=O	inactive
Cc1c(C(=O)N2CCc3ccccc32)oc2c1C(=O)CC(C)(C)C2	inactive
Cc1ccc(-n2c(C)cc(C(=O)CSc3nnc4ccccn34)c2C)cc1	731 nM (active)
O=C(/C(=C\c1ccccc1)c1nc2ccccc2[nH]1)c1ccc(Cl)cc1	inactive
Cc1ccc(OC(=O)c2cccc(S(=O)(=O)N3CCCC3)c2)c(-n2nc3ccccc3n2)c1	inactive
O=[N+]([O-])c1ccc(NC(=S)NCCc2ccc(F)cc2)cc1	inactive
COc1ccccc1C(=O)NC(=S)NNC(=O)c1sc2ccccc2c1Cl	inactive

Structure (SMILES)	Potency
C=C[C@@H]1c2cc(C)ccc2N(S(=O)(=O)c2ccc(C)cc2)[C@H](c2ccccc2C(F)(F)F)C1(C#N)C#N	inactive
Cc1ccc(NC(=O)c2ccc(OC(=O)COc3ccc(Cl)c(C)c3)cc2)cc1	inactive
FC(F)(F)c1nnc2c(Sc3ccccn3)nc3ccccc3n12	inactive
O=C(Nc1cnc2ccccc2c1)C1COc2ccccc2O1 (centres undefined)	inactive
S=c1[nH]nc(-c2ccco2)n1Cc1ccccc1	inactive
NNC(=O)c1cccc(O)c1	inactive
CC(C)c1ccc2oc(-c3ccc(N)cc3)nc2c1	inactive
CCN1C(=O)C(=O)N(CC(=O)c2cc(C)n(C3CC3)c2C)C1=O	inactive
Cc1cccc(NC(=O)c2cnc3ccccn3c2=O)c1	inactive
C=CCNC(=S)N/N=C(\C)c1ccccn1	inactive
COc1ccc(-c2nc(-c3ccc(NC(=O)c4ccncc4)cc3)no2)cc1OC	inactive
Cc1cc(C)cc(OCC(=O)NNC(=O)c2ccccn2)c1	inactive
Brc1ccccc1-c1nc(-c2ccccc2)no1	inactive
O=C(CCS(=O)(=O)c1ccccc1)Nc1ccc(-c2nc3ccccc3s2)cc1	inactive
COc1cc(C2NC(=S)NC(O)(C(F)(F)F)C2C(=O)c2cccs2)cc(OC)c1O (centres undefined)	inactive
COCCn1c(SCC(=O)c2c(N)n(C3CC3)c(=O)[nH]c2=O)nnc1-c1cccc(C)c1	inactive
COc1ccc(CCC(=O)NC(C)C2CCCO2)cc1 (centres undefined)	inactive
O=C1NC(c2ccc(Br)cc2)=N/C1=C/c1ccco1	inactive
c1ccc2oc(C3=NNC(=NC4CC4)SC3)cc2c1	inactive
